A selection: hits, their analogues and other compounds. The true share with any hit is near 10%.
NS1 function inh: influenza NS1 inhibition; Potency, µM (doses to about 46.1 µM), for inactives: top-dose activity, positive = more growth; actives 0.4% (n = 270,000); calls by dose curve; note: actives are rising curves; nearly all actives have a fitted effect of over 50% in size
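Read-out: OD600 growth recovery of NS1-expressing budding yeast. Cells grown overnight at 30C in -URA glucose medium, washed, resuspended and diluted 1:100 in 2% galactose assay medium, pH 6.0. Same strain lacking NS1 served as positive control.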
Pf growth 96h: inhibits malaria parasite growth, 96 h; Potency, µM (highest dose often 28.7 µM), inactives show top-dose activity change, negative = inhibition, hits mostly inhibitors; P. falciparum luciferase reporter growth, 96 h; actives 6.9% (n = 320,000); AID 504834; note: % is set by controls: 0 for no effect and ±100 for the full control effect
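Infected RBCs, 2% Hct / 0.05% parasitemia final; luciferase-reporter P. falciparum; cpd 96 h, 37 C, 5% CO2; luciferase detection reagent; luminescence.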
SARS PLpro yeast: blocks SARS-CoV papain-like protease in a yeast assay. actives 0.19% (n = 330,000). Potency, µM (highest dose often 32.9 µM), without a hit: top-dose activity, positive = growth rescue, most hits filed as activators. AID 485353. S. cerevisiae expressing SARS-CoV PLpro, growth rescue; calls by dose curve; note: 0% is about no effect; nearly all actives have a fitted effect of over 55% in size
Pf growth 48h: inhibits P. falciparum growth in the first generation, 48 h; Potency, µM (doses to about 28.7 µM), without a hit: at the top dose activity change, negative = inhibition, hits mostly inhibitors; actives 5.9% (n = 310,000); AID 504832; P. falciparum luciferase growth in erythrocytes, 48 h; note: % is set by controls: 0 for no effect and ±100 for the full control effect
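Here the parasites carry a stable luciferase gene and grow inside erythrocytes in Albumax-based RPMI medium with compound for one erythrocytic cycle. Activity is scored as loss of luminescent signal.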
Numbers without * were called inactive; ? = inconclusive; . = no result given. Unless noted, calls come from the whole dose curve; as a rule, active = well fitted inhibition curve with a large enough effect; inconclusive = small, poorly fitted or top-dose-only effect, or another doubt; inactive = no such curve, though single readings can be large or run the other way. Potency is the fitted concentration of half-maximal effect.

SMILES	NS1 function inh	Pf growth 96h	SARS PLpro yeast	Pf growth 48h
COc1ccc(S(=O)(=O)N2CCc3ccccc32)cc1C(=O)NCC(c1ccco1)N1CCCC1 (stereo unspecified)	.	.	0%	.
Cc1ccc2c(c1)N(CC(=O)OCC(=O)NCc1ccccc1)C(=O)CO2	-8%	22%	1%	8%
CC(=O)c1cnc2nc(SCc3cccc(C)c3)nn2c1C	-7%	175%	1%	159%
CC(C)CC1c2[nH]c3ccccc3c2CCN1C(=O)CCC(=O)N(C)C (stereo unspecified)	-5%	6.6µM*	0%	1%
NS(=O)(=O)c1cc(-c2nn[nH]n2)c(NCc2cccs2)cc1Cl	.	12µM*	.	-10%
O=C1CSC(c2ccc([N+](=O)[O-])cc2)N1c1ccccc1 (stereo unspecified)	4%	?	1%	.
Cc1cc(-c2ccccc2)nc(SCc2ccc(C(=O)O)cc2)n1	-35%	309%	-7%	7%
O=C(O)c1cc(N2N=C(C(F)(F)F)/C(=C/C=C/c3ccco3)C2=O)ccc1Cl	?	?	-1%	42%
CCCCc1c(O)nc(SCC(=O)NCCc2ccc(OC)c(OC)c2)[nH]c1=O	14%	5.9µM*	4%	27%
O=S(=O)(Nc1ccc(Br)cc1)N1CCOCC1	3%	9.3µM*	1%	23%
Cn1c(=O)[nH]c(=O)c2c1nc(N1CCCC1)n2CCCSc1nnnn1-c1ccccc1	4%	6.6µM*	-7%	?
COc1ccc(-c2cnnn2-c2ccc([N+](=O)[O-])cc2)cc1	-9%	?	-4%	?
COc1ccc(Nc2ccc(S(=O)(=O)N3CCCCC3)cc2[N+](=O)[O-])cc1Cl	?	13µM*	4%	?
Cc1ccc(-c2nc(C(=O)NCC3CCCO3)cc3c2[nH]c2ccccc23)cc1 (stereo unspecified)	-18%	?	-12%	7.4µM*
COc1ccc(N2CCC(CNC(=S)Nc3cccc(OC)c3)C2)cc1 (stereo unspecified)	25%	-3%	6%	?
CCC1(c2ccc(F)cc2)NC(=O)N(CC(=O)N2CCN(S(=O)(=O)c3ccc(C)cc3)CC2)C1=O (stereo unspecified)	.	?	5%	?
COc1ccc(C(c2c(C)n(C)n(-c3ccccc3)c2=O)c2c(C)n(C)n(-c3ccccc3)c2=O)c(OC)c1OC	8%	10µM*	0%	?
COc1ccc(C(=O)C2CCCN(C(=O)CCc3scnc3C)C2)c(C)c1 (stereo unspecified)	-9%	260%	-3%	2.3µM*
CCOC(=O)N1CCN(C(=O)CNC(=O)c2ccc(Cl)cc2)CC1	9%	-12%	0%	17%
Cc1ccc(OCC(=O)OCC(=O)N2c3ccccc3CC2C)cc1C (stereo unspecified)	.	15%	2%	-3%
CCCCn1c(N)c(N(CC(C)C)C(=O)c2ccc(Cl)c(S(=O)(=O)N3CCCC3)c2)c(=O)[nH]c1=O	.	?	-6%	?
CCN(Cc1cc(OC)c(OC)c(OC)c1)C(=S)Nc1cccc(SC)c1	-9%	10µM*	1%	?
Cc1cc(OC(C)C(=O)N2CCN(c3ccccc3)CC2)c2c(C)c(C)c(=O)oc2c1 (stereo unspecified)	-7%	13µM*	-2%	9.3µM*
CCOc1ccc(N(CC)C(=O)CCS(=O)(=O)c2cccc3nonc23)cc1	4%	12%	3%	3%
O=C(O)CSCC(=O)N1CCN(Cc2ccc3c(c2)OCO3)CC1	-4%	0%	-2%	-4%
SMILES	NS1 function inh	Pf growth 96h	SARS PLpro yeast	Pf growth 48h
CCOc1ccc(CN(C)C(=O)CCNC(=O)c2ccco2)cc1	.	-13%	2%	-8%
Cc1cc(/C=N\NC(=O)COc2cccc3cccnc23)c(C)n1-c1ccccc1	7%	6.6µM*	3%	?
CCOC(=O)c1c(C)[nH]c(C)c1C(=O)CSc1nc2ccccc2c(=O)n1-c1ccccc1C	8%	?	-5%	10µM*
CC12OC1C1(O)CCCC1=CC2=O (stereo unspecified)	0%	?	2%	?
CCC[C@@H](CN[C@@H](CNC)[C@H](C)CC)NCC1CCC(C(C)(C)C)CC1 (stereo partly specified)	-4%	3.3µM*	-1%	?
Nc1c(C(=O)c2ccccc2)oc2ccccc12	-5%	-8%	-6%	.
O=c1c2ccccc2nc2oc3ccccc3n12	-13%	13µM*	-7%	98%
Cc1csc(NC(=O)CSc2ncnc3c2cnn3-c2ccccc2Cl)n1	-49%	-2%	-26%	0%
N=c1ccn(Cc2ccc(Cl)cc2)cc1	1%	7%	-2%	1.9µM*
CCOc1ccccc1N(CC(=O)NC1CCCCC1)S(=O)(=O)c1ccccc1	-14%	?	-3%	?
COCCC(=O)N1CCC(C(=O)Nc2ccc(Oc3ccccc3)nc2)CC1	-6%	0%	-3%	20%
Cc1ccc(Sc2ncccc2COC(=O)Nc2ccccc2)cc1	-8%	-15%	-15%	-5%
CCN(CC)S(=O)(=O)c1cc(NC(=O)CSc2nc3c(cc2C#N)C(=O)CC(C)(C)C3)ccc1C	13%	2.6µM*	29%	3.7µM*
COC(=O)c1ccc(SCC(=O)NCc2ccccc2)c([N+](=O)[O-])c1	3%	2.6µM*	-1%	.
Cc1cc(C)n(C(=O)N(c2ccccc2)c2ccccc2)n1	-2%	4%	1%	-4%
Cc1cccc(NC(=O)CNC(=O)Cc2ccc3c(c2)OCCO3)c1C	.	?	4%	?
CCOc1ccccc1NS(=O)(=O)c1ccc2c(c1)NC(=O)CCS2	9%	?	-3%	-10%
O=C(NCCc1ccccc1)C1CC(=O)N(C2CCCCCC2)C1 (stereo unspecified)	-7%	-4%	1%	5%
CCCOc1ccc(NC(=O)CC2C(=O)N(C)C(=S)N2Cc2cccs2)cc1 (stereo unspecified)	-7%	?	-39%	12µM*
Clc1cccc(Nc2c3c(nc4ncnn24)CCC3)c1	-4%	-29%	-3%	9.3µM*
CCN(CC)C(=O)COc1coc(CN2CCN(c3ccccc3)CC2)cc1=O	15%	10µM*	1%	-5%
CN=C1N(C)C[C@@H]2[C@@H]3C(=O)N(C)C(=O)[C@@H]3[C@](C)(C(=O)OC)N12	.	.	3%	.
O=C(NCCC(=O)N1CCCC(C(F)(F)F)C1)c1ccccc1Cl (stereo unspecified)	11%	?	-3%	-15%
COc1ccccc1N1C(N)=NC(N)=NC12CCCCC2	2%	13µM*	1%	?
CN1CCN(NC(=O)CN(C)S(=O)(=O)c2cc(Cl)ccc2Cl)CC1	4%	12µM*	0%	-11%
SMILES	NS1 function inh	Pf growth 96h	SARS PLpro yeast	Pf growth 48h
CCCCNCCOCCOc1ccccc1-c1ccccc1	1%	?	-6%	10µM*
CC(Sc1nnnn1C)C(=O)Nc1ncc(Cl)cc1Cl (stereo unspecified)	.	-25%	0%	27%
CN(C(=O)c1ccco1)c1nc(-c2ccc(Cl)cc2)cs1	1%	6.6µM*	1%	119%
COc1cccc(NC(=O)COc2ccccc2)c1	-14%	-8%	-4%	75%
Oc1cc(-c2cccnc2)cc2cccnc12	.	4.1µM*	5%	7.4µM*
C=CCN(C(=O)CSc1nnnn1C)c1nc(-c2ccccc2)cs1	.	78%	-1%	37%
